Experimental data: PubChem BioAssay AID620 (Sanford-Burnham Center for Chemical Genomics, 2007)
In all, about 87,000 compounds went through this assay and about 360 (0.41%) were called active. This excerpt belongs to a sample that is enriched for actives. Unmarked numbers belong to inactive results. Cut-off read from the data, not from the text of the source: active = cytotoxicity above about 50%; inactive = the rest.

Assay: HT1080 cell viability loss – fluorescence readout (AID 620);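 note: cells exposed to compound overnight then 4 h with Alamar Blue; 0% = vehicle DMSO and 100% = killing control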
Conditions: at 10 µM, stronger effect = higher value

| Compound | cytotoxicity |
| --- | --- |
| O=S(=O)(N1CCOCC1)n1nnc2ccccc21 | -4.1% |
| COC(=O)c1ccc(NC(=O)COc2ccc(S(=O)(=O)N3CCCCC3)cc2)cc1 | -6.1% |
| COC(=O)COc1ccc(S(=O)(=O)Nc2cc(OC)ccc2OC)cc1 | 2.6% |
| COc1ccccc1NC(=S)NNC(=O)c1ccc(Cl)cc1Cl | -4% |
| O=C(C1CC1)N1CCCN(C(=O)C2CC2)CC1 | 1.3% |
| COc1ccc(-n2nnnc2S(=O)(=O)Cc2ccc(C(=O)O)cc2)cc1 | 11.4% |
| CCOC(=O)c1c(C)sc2c1N(C(=O)CN(CC)CC)c1cc(Cl)ccc1S2 | 6.5% |
| CCCCOc1ccccc1C1CC(=O)NC2=C1C(=O)CCC2 (centres undefined) | 56% (active) |
| CC(C)CCOc1ccc(C(=O)O)cc1 | -1.4% |
| COc1ccccc1-c1cc(C(=O)Nc2cccnc2)no1 | 58.1% (active) |
| COc1cccc(NC(=O)CC2C(=O)NC3CCCCC3N2C(=O)c2ccc(F)cc2)c1 (centres undefined) | -16.2% |
| COc1ccccc1-n1cnc2cc(C(=O)NCc3ccco3)ccc21 | -2.4% |
| O=C(NCC(c1cccnc1)N1CCN(c2ccccc2)CC1)OCc1ccccc1 (centres undefined) | 3.4% |
| CN(CC(=O)NC1CCCCCCC1)S(=O)(=O)c1cccc2cccnc12 | -11.8% |
| CCOc1ccccc1NC(=O)N1CCC(c2nc3ccc(C)cc3[nH]2)CC1 | -20.4% |
| Cc1ccc(-n2c(-c3ccc(Br)cc3)c[n+]3c2CCc2ccc4cccnc4c2-3)cc1 | 63.8% (active) |
| CN1Cc2cc(C(=O)c3ccccc3O)cnc2NC1=O | -10.1% |
| CNC(=O)[C@@]1(C)C=C[C@@H](Cc2ccccc2)N1C(=O)OC | -1% |
| O=S(=O)(c1ccc(S(=O)(=O)N2CCCC2)cc1)N1CCCCCC1 | 1.4% |
| CC(C)Nc1oc(Cc2cccc3ccccc23)nc1C#N | 4.7% |
| CCCCCc1nnc(NC(=O)CS(=O)(=O)Cc2ccccc2)s1 | -1.5% |
| Cc1nc2ccc(NC(=O)Cc3ccsc3)cc2s1 | -7.3% |
| O=S(=O)(c1cccc(-c2csc(-c3ccccc3)n2)c1)N1CCOCC1 | 2% |
| COC(=O)C1=C(C)Nc2nnnn2C1c1cccnc1 (centres undefined) | 10% |
| COc1ccc(C2=Nn3c(nnc3-c3ccc(OC)cc3)SC2)cc1 | 62.4% (active) |

| Compound | cytotoxicity |
| --- | --- |
| CCCN(C(=O)Cn1ncc2c(=O)oc3ccccc3c21)c1cccc(C)c1 | -2.3% |
| CCOC(=O)c1ccccc1Nc1cn(C(C)=O)c2ccccc12 | 53.7% (active) |
| O=C(NCc1cccs1)C1CC(c2ccccc2O)=NO1 (centres undefined) | -1.4% |
| Cn1c(=N)n(CC(O)c2ccco2)c2ccccc21 (centres undefined) | -14.7% |
| Cn1c(SCc2ccon2)nc2ccccc2c1=O | 2.4% |
| c1ccc(-c2nnc3sc(-c4cc5ccccc5o4)nn23)cc1 | -3.1% |
| O=C(NCc1ccc2c(c1)OCO2)c1ccc(CN2CCOCC2)cc1 | -0.5% |
| O=C(CSCCc1ccccn1)Nc1ccccn1 | 3.4% |
| CSc1nnc(-c2ccc(S(=O)(=O)N3CCOCC3)cc2)n1CC1CCCO1 (centres undefined) | 0.1% |
| CCN1/C(=C/c2ccc3ccccc3[n+]2CC)C=Cc2ccccc21 | 54.3% (active) |
| CC(=O)N1C(=O)C2(C(C#N)=C(N)Oc3n[nH]c(-c4ccccn4)c32)c2ccccc21 (centres undefined) | 6.9% |
| CCCCCCCCCn1c2c(c(=N)c3c1CCC3)CCC2 | 51.6% (active) |
| CC1=CC(C)(C)Nc2ccc(OC(=O)c3ccco3)cc21 | 59.2% (active) |
| Cc1cccc(NS(=O)(=O)c2cc(C(=O)N3CCN(C)CC3)ccc2C)c1 | -3.1% |
| CCOC(=O)c1ccccc1NS(=O)(=O)c1ccc(OCC)cc1 | 55.2% (active) |
| O=C(Nc1ccc(N2CCOCC2)c(Cl)c1)c1ccc(F)cc1 | 56.2% (active) |
| COc1ccc(NC(=O)c2oc3ccccc3c2NC(=O)COc2ccccc2OC)c(OC)c1 | -4.5% |
| CCOC(=O)c1[nH]c(C)c(C(=O)Nc2ccc(C)c(C)c2)c1C | -11.9% |
| CCOc1ccccc1-c1nc(-c2cc3ccccc3nc2OC)no1 | -4.6% |
| O=C(Nc1ccc(N2CCOCC2)c(Cl)c1)c1cccc(F)c1 | 22.9% |
| CC(C)c1ccc(C(=O)CSc2ncn[nH]2)cc1 | -3.4% |
| COc1ccc(-c2cn3cc(C)ccc3n2)cc1OC | 23% |
| O=C(OC(C(=O)NC1CCCC1)c1ccccn1)c1cccs1 (centres undefined) | -10% |
| COc1ccc(NC(=O)c2cc(-c3ccccc3OC)on2)cc1 | 38.4% |
